Reference: ChEMBL document CHEMBL1157539, “Thousands of chemical starting points for antimalarial lead identification” (Nature, 2010)

Legend:
Format in all cases: functional
Plasmodium falciparum [1] = test: GSK_TCMDC: Inhibition of Plasmodium falciparum 3D7 in whole red blood cells, using parasite LDH activity as an index of growth. Test compounds present at 2uM
Plasmodium falciparum [2] = test: GSK_TCMDC: Inhibition of Plasmodium falciparum Dd2 in whole red blood cells, using parasite LDH activity as an index of growth. Test compounds present at 2uM
HepG2 = test: GSK_TCMDC: Percent inhibition of human HepG2 cell line. Test compounds present at 10uM.

| SMILES | Inhibition (Plasmodium falciparum [1]) [%] | Inhibition (Plasmodium falciparum [2]) [%] | Inhibition (HepG2) [%] |
| --- | --- | --- | --- |
| O=C(O)C(F)(F)F.Oc1ccc(CCNc2nc(NCCOc3ccccc3-c3ccccc3)nc(N3CCNCC3)n2)cc1 | 93 | 17 | 22 |
| CN(C)CCC1CCN(CCS(=O)(=O)c2cccc(Nc3ncc(-c4cccc(F)c4)cn3)c2)CC1 | 96 | 12 | 59 |
| CCCOc1cc(NC(=O)Nc2ccnc3ccccc23)cc(OCCC)c1.Cl | 100 | 98 | 6 |
| CCOC(=O)C(Oc1ccc2ccccc2c1)C(=O)OCC | 98 | 0 | 8 |
| COc1cccc(-c2cc(C(=O)NC3CCC(N4CCC(c5ccccc5C)CC4)CC3)[nH]n2)c1 (stereo not given) | 99 | 58 | 60 |
| CS(=O)(=O)Nc1cccc(-c2cnc3[nH]cc(-c4cccc(CN)c4)c3c2)c1 | 96 | 82 | 25 |
| Oc1cc(Nc2ccnc3cc(-c4ccc(CN5CCCCC5)o4)c(Cl)cc23)c(Cl)cc1F | 100 | 64 | 0 |
| C=CCn1cc(C2CCN(CCCCNC(=O)c3sc(-c4ccc(C(F)(F)F)cc4)nc3CO)CC2)c2cc(OC)ccc21 | 91 | 4 | 40 |
| O=c1c2c([nH]c3cc(Cl)ccc13)CCCC2 | 96 | 73 | 33 |
| O=C(/C=C/c1ccc(Cl)c(Cl)c1)NCCCCCN1CCC(CCNC(=O)C2(c3ccc(Cl)cc3)CC2)CC1 | 91 | 16 | 96 |
| CCCCCCNC(=O)C1Cc2c([nH]c3ccccc23)C2(CCN(CCc3ccccc3)CC2)N1 (stereo not given) | 96 | 34 | 41 |
| CCc1cc(OC)ccc1C1CCN(CCCCNC(=O)c2ccc(NC(=O)c3ccc(Cl)cc3)cc2)CC1.Cl | 95 | 61 | 23 |
| Cl.Clc1ccc(-n2cnc3c(Nc4ccc(Oc5ccccc5)cc4)ncnc32)cc1Cl | 99 | 65 | 4 |
| CCc1ccccc1N=C1c2c(cccc2[N+](=O)[O-])C(=O)C1C(C)=O (stereo not given) | 99 | 96 | 0 |
| CC(C)Cn1c(Sc2ccc(C#N)c([N+](=O)[O-])c2)nnc1-c1cccs1 | 90 | 32 | 9 |
| COc1ccc2c(=O)c(-c3ccc(OC(F)(F)F)cc3)c(C)[nH]c2c1 | 97 | 96 | 0 |
| FC(F)(F)c1ccc(CSc2ccc3nnc(-c4ccccn4)n3n2)cc1 | 95 | 54 | 0 |
| CC(CN)OCn1cnc2c(N)ncnc21.Cl (stereo not given) | 95 | 3 | 17 |
| Cc1ccc(Oc2ccc(CNc3nc(Nc4cccc(F)c4)nc(Nc4cccc(F)c4)n3)cc2)cc1 | 86 | 0 | 0 |
| N=C(NCCCCCCNC(=N)NC(=N)c1ccc(Cl)cc1)NC(=N)c1ccc(Cl)cc1 | 98 | 99 | 10 |

| SMILES | Inhibition (Plasmodium falciparum [1]) [%] | Inhibition (Plasmodium falciparum [2]) [%] | Inhibition (HepG2) [%] |
| --- | --- | --- | --- |
| CC(C)CC(=O)N1CCNC[C@@H]1C(=O)NCc1ccc(Cl)c(Cl)c1.O=C(O)C(F)(F)F | 99 | 16 | 0 |
| CC(C)CCNC(=O)C1Cc2c([nH]c3ccc(Br)cc23)C2(CCN(Cc3ccccc3)CC2)N1 (stereo not given) | 96 | 68 | 100 |
| Cc1onc(-c2c(Cl)cccc2Cl)c1C(=O)N1CCc2cc3nccc(N4CCN5CCC[C@H]5C4)c3cc21 | 100 | 58 | 3 |
| O=C(Nc1ccc(C(=O)N2CCN(CCN3CCN(c4cccc(C(F)(F)F)c4)CC3)CC2)cc1)c1cc(Cl)cc(Cl)c1 | 100 | 19 | 23 |
| COCCCNc1nc2cc(OC)c(OC)cc2c2nc(-c3ccccc3)nn12 | 95 | 97 | 6 |
| Cc1cccc2nc(-c3cccc(-c4ccc(NC(=O)CC5NC(=O)c6ccccc65)cc4)c3)[nH]c12 (stereo not given) | 100 | 67 | 30 |
| CCCCN(CCCC)/C(=N/C(=N)NCc1ccc(Cl)c(Cl)c1)NCCCCCCN/C(=N\C(=N)NCc1ccc(Cl)c(Cl)c1)N(CCCC)CCCC | 100 | 96 | 9 |
| O=C(O)C(F)(F)F.c1ccc(CNCc2ccc(-c3cccc(-c4nc5ccccc5[nH]4)c3)cc2)cc1 | 100 | 78 | 55 |
| CC(C)CNCc1cccc(-c2ccc(CN(CCCN3CCN(C)CC3)C(=O)CCC3CCCC3)cc2)c1.O=C(O)C(F)(F)F | 98 | 89 | 82 |
| Oc1cc2c(cc1CN1CCN(Cc3cccs3)CC1)CCC2 | 99 | 91 | 10 |
| O=C(NC1CCN(Cc2ccccc2)CC1)c1ccc(CNC2CCN(Cc3ccccc3)CC2)cc1.O=C(O)C(F)(F)F | 99 | 58 | 14 |
| CO/C(=C\C=C\c1cc2cc(Cl)c(Cl)cc2[nH]1)C(=O)NCCCN1CCCC[C@H]1C | 100 | 91 | 41 |
| O=C(NCCc1ccccc1)N(Cc1ccccc1-c1cccc(CNC2CCCC2)c1)C1CCN(Cc2ccccc2)CC1.O=C(O)C(F)(F)F | 95 | 87 | 31 |
| COc1ccc(Cl)cc1NC(=O)CN(C)C(=O)c1cnn(-c2ccccc2)n1 | 100 | 99 | 0 |
| Cc1cc2[nH]c(-c3ccc(C(=O)NCCCN4CCN(c5cccc(Cl)c5)CC4)cc3)nc2cc1Cl | 98 | 73 | 1 |
| Cn1cc(CN2CCCC(COC(c3ccc(F)cc3)c3ccc(F)cc3)C2)cn1 (stereo not given) | 98 | 100 | 15 |
| O=C(Nc1ccc(-c2ccc(-c3nc4ccccc4[nH]3)s2)cc1)Nc1ccc(Cl)c(Cl)c1 | 100 | 99 | 89 |
| Cc1cc(N[C@@H](Cc2ccccc2)C(=O)NCCOc2ccccc2)nc(NCCc2ccccn2)n1.O=C(O)C(F)(F)F | 92 | 42 | 12 |
| COc1ccc(CN2CCCC(OC(c3ccc(F)cc3)c3ccc(F)cc3)C2)c(O)c1 (stereo not given) | 100 | 99 | 16 |
| O=C1CC(C(=O)O)CC(=O)N1 | 94 | 88 | 0 |

| SMILES | Inhibition (Plasmodium falciparum [1]) [%] | Inhibition (Plasmodium falciparum [2]) [%] | Inhibition (HepG2) [%] |
| --- | --- | --- | --- |
| CN(C)CCN(Cc1ccccc1-c1ccc(CNCCc2ccccc2)cc1)C(=O)c1ccccc1.O=C(O)C(F)(F)F | 95 | 97 | 81 |
| COc1cc(-c2ccc3c(-c4ccc(C(=O)N5CCN(C)CC5)cc4)n[nH]c3n2)cc(OC)c1OC | 91 | 54 | 27 |
| Cc1cc(N(C)C2CCN(C)C2)nc(Nc2ccccc2Cl)n1 (stereo not given) | 100 | 84 | 1 |
| COc1ccc2nccc([C@@H](O)CN3CCC(NC(=O)C(c4cc5ccccc5s4)N4CC(C)OC(C)C4)CC3)c2c1 (stereo not given in full) | 93 | 44 | 12 |
| Cc1cc(Cl)ccc1OC(C)C(=O)N1CCc2ccccc21 (stereo not given) | 94 | 78 | 8 |
| CCNC(=O)Nc1cccc(-c2cccc(-c3nc4cc(C(F)(F)F)ccc4[nH]3)c2)c1 | 91 | 32 | 50 |
| O=C(N/C=N/c1cc([N+](=O)[O-])c(-c2ccncc2)n1-c1ccccc1)c1cccc(O)c1 | 100 | 56 | 2 |
| COc1cc2ccccc2c(CON2C(=N)N=C(N)NC2(C)C)c1OC.Cl | 96 | 10 | 2 |
| O=C(COC(=O)c1cccc(S(=O)(=O)N2CCc3ccccc32)c1)NNC(=O)c1cccs1 | 96 | 4 | 4 |
| CN1CCC(NCc2ccc(-c3ccc(C(F)(F)F)cc3)cc2)CC1 | 99 | 71 | 54 |
| CS(=O)(=O)Cc1ccc(Nc2nccc(-c3c(-c4cccc(NC(=O)C5CCCCC5)c4)nn4ncccc34)n2)cc1 | 98 | 99 | 31 |
| O=C1c2ccccc2C(=O)N1CCOc1c(Br)cc(Br)cc1CNCCCNc1cc(=O)c2ccccc2[nH]1 | 92 | 12 | 10 |
| CCCc1cn2c3c(cc(C(=O)N[C@@H](Cc4ccccc4)[C@H](O)CNC4CCCCC4)cc13)N(CC)S(=O)(=O)CC2.O=CO | 98 | 98 | 2 |
| CCCN(CCC)CCCNc1ccc(C(=O)Nc2ccc(C)c(F)c2)cc1[N+](=O)[O-] | 100 | 94 | 33 |
| CCN(CC)CCCOC(=O)c1ccc2c(c1)-c1ccc(C(=O)OCCCN(CC)CC)c3cccc-2c13.Cl | 98 | 96 | 22 |
| COc1cccc(NC(=O)c2cc(Br)cc(N3CCN(c4ccncc4)CC3)c2)c1.O=C(O)C(F)(F)F | 100 | 79 | 30 |
| O=C(NC1CCCCC1)N(Cc1ccc(-c2ccc(CNC3CCCC3)cc2)cc1)C1CCN(Cc2ccccc2)CC1.O=C(O)C(F)(F)F | 99 | 86 | 31 |
| c1cncc(CNc2ncc(-c3ccsc3)c(-c3nccs3)n2)c1 | 81 | 63 | 0 |
| CCCCOC(=O)C1=C(C)NC2=C(C(=O)CC(c3ccc(OC)c(OC)c3)C2)C1c1ccc(O)cc1 (stereo not given) | 90 | 75 | 0 |
| CN1CCN(CCCN(Cc2csc(-c3ccc(CNCc4ccccc4)cc3)n2)C(=O)c2cc(F)cc(F)c2)CC1.O=C(O)C(F)(F)F | 97 | 53 | 60 |
